PP1 inh: PP1-alpha phosphatase inhibitors, primary screen, counter-screen for PP5 inhibitor project, biochemical, fluorescence, OMFP substrate, single point. purified PP1alpha. inhibition, % at 6.7 µM. 0.9% of 320,000 active. Serine/threonine-protein phosphatase PP1-alpha catalytic subunit (Homo sapiens), P62136. AID 2235, 2010;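 active means inhibition above the mean inhibition of all tested compounds plus 3 SD, computed separately for each screening campaign, cut at about 15% in these data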
Target sequence (P62136 whole entry, looked up): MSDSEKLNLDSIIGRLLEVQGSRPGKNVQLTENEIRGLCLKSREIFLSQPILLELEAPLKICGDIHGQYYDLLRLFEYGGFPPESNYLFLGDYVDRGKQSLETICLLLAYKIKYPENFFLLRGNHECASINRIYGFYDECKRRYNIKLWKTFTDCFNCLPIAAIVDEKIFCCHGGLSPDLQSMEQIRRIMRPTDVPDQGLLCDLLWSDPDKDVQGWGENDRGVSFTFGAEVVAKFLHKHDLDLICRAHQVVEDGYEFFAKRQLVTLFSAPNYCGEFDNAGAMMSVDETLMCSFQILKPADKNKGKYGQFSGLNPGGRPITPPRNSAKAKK
Beta apoptosis: inhibitors of cytokine-induced beta cell apoptosis, primary screen, luminescence | INS-1E cytokine-induced death, ATP luminescence, 48 h; percent of positive-control rescue, neutral wells zero | protection from apoptosis, % (no concentration beside the values) | 0.8% of 300,000 active | AID 435005, 2010;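 active means Every replicate reaches about 75%, or at least half do and their mean reaches it too, limit read from the data; inconclusive means At least half of replicates reach the limit but their mean does not; inactive means Under half of replicates reach the limit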;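 further: higher means more ATP so stronger rescue from cytokine killing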
CSC inhib: cancer stem cell viability inhibitors, primary screen, luminescence; 1.1% of 300,000 active; cancer stem cell-like cells viability; inhibition, % at 7.5 µM; in the data active means inhibition above about 75%; inconclusive means no clear call, values can overlap the other calls; tested in HMLE shEcad cells
SKKanGAS inh: S. pyogenes SKKanGAS growth inhibitors in kanamycin, primary screen, streptokinase expression inhibitor project, SKKanGAS strain, BacTiter-Glo luminescence. 6 h. inhibition, % at 7.5 µM. 1.3% of 300,000 active. AID 1662, 2009;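 active means mean replicate score, as percent of positive control median, at least 50; inconclusive means mean below 50 but one replicate at or above 50; inactive means mean and every replicate below 50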;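 further: strain carries kanamycin resistance gene driven by streptokinase promoter and grows in 40 µg/ml kanamycin; loss of luminescence reflects streptokinase promoter inhibition or plain growth inhibition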
PP5 primary: PP5 phosphatase inhibitors, primary screen, biochemical, fluorescence | Serine/threonine-protein phosphatase 5 (Homo sapiens), P53041 | purified PP5c, OMFP substrate fluorescence | inhibition, % at 6.7 µM | 0.18% of 320,000 active | AID 1987, 2009;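 active means inhibition above the campaign's mean inhibition across all tested compounds plus 3 SD, cut at about 9.5% in these data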
Each line names hits and unclear results; the compound was inactive in the other large screens. In the library only some 3.1% were active in any assay of this set; here they are far more common.

Cn1nccc1C(=O)NC1CCCc2c1cnn2-c1ccc(C(C)(C)C)cc1 (stereo not given)	Beta apoptosis 116
O=C(Cn1cnc([N+](=O)[O-])n1)N/N=C/c1ccc(O)cc1O	CSC inhib 80 (no result: Beta apoptosis)
Cc1ccc(C(=O)NCC(=O)OC(C)C(=O)NC2CCCc3ccccc32)cc1 (stereo not given)	none
CCOC(=O)/C(=C\c1ccccc1)C(=O)c1cc(C(C)=O)c(Nc2ccccc2)s1	Beta apoptosis 98, CSC inhib 76
Oc1cccc(C(O)CNCc2ccc(-c3ccccc3)cc2)c1 (stereo not given)	none
O=C(COc1ccc(Cl)cc1Cl)N/N=C/c1ccc[nH]1	CSC inhib 79
Fc1ccc2[nH]c3c(c2c1)CN(C(=S)NCc1ccccc1)CC3	none
Cc1noc(NS(=O)(=O)c2ccc(NC(=O)C(F)(F)C(F)(F)C(F)(F)F)cc2)c1C	none (no result: Beta apoptosis)
Oc1ccc(/C=N/NC(=S)NC2CC3CCC2C3)cc1 (stereo not given)	none
Oc1ccc(N=Nc2n[nH]c(-c3ccccc3)n2)cc1	none
NC[C@H](Cc1ccccc1)NCCCCC1CCCCC1	none (no result: SKKanGAS inh)
Cc1cccc(N2CCN(C(=O)c3cc4n(n3)C(C(F)(F)F)CC(c3ccco3)N4)CC2)c1C (stereo not given)	CSC inhib 84, SKKanGAS inh inconclusive
C=CCn1cc(/C=C/c2cc[n+](C)cc2)c2ccccc21	Beta apoptosis 80
O=C(NN=C1c2ccccc2-c2ccccc21)c1cccc(Br)c1	SKKanGAS inh 72
Clc1cccc(-c2sc(Nc3ccccc3)n[n+]2-c2ccccc2)c1Cl	none
COc1cccc(C(=O)N/N=C(/c2ccccc2)c2ccccn2)c1	Beta apoptosis 101, SKKanGAS inh 56
CCN(CC)C(=O)Cn1cc(C(=O)C(=O)NCCCN2CCCCC2)c2ccccc21	none
CC(=O)N1CCN(C(=O)c2ccc3c(c2)OCCO3)CC1	none
Cc1ccc(C(=O)NC(=S)Nc2ccc(-c3ccc(CO)o3)cc2)cc1	SKKanGAS inh 60.7
COc1ccccc1NC(=O)c1ccc(NC(=O)CN2C(=O)CN(C)C2=O)cc1	none
FC(F)(F)c1cnc(NNC(=S)Nc2ccccc2Cl)c(Cl)c1	Beta apoptosis 112
COc1cc(=O)n2c(-c3ccccc3)csc2n1	none
CCNC(=S)Nc1cccc(S(=O)(=O)NC2=NCCC2)c1	none
O=C(/C=C/c1ccc2c(c1)OCO2)NCCSCc1ccc(Cl)cc1	CSC inhib 93
O=C(CCCN1C(=O)/C(=C/c2ccccc2Cl)SC1=S)NNC(=O)c1ccccc1Cl	PP1 inh 17
COc1ccc(C2CC(c3ccccc3)=NN2C(=O)c2ccc(F)cc2)cc1 (stereo not given)	none
Nc1nonc1C(=O)NCCN=Cc1ccccc1O	none
CC(C)Cn1c(=O)c(C(=O)N/N=C/c2cccc(F)c2)c(O)c2ccccc21	SKKanGAS inh 64
O=C(Cc1cnn(-c2ccccc2)c1)c1ccc(O)c(O)c1O	none (no result: CSC inhib)
C#CCOCCOCCOCCNc1nc(N2CCOCC2)nc(N2CCN(C(=O)CCCCCCCCCCNC(=O)[C@H]([C@@H](C)CC)n3cc(CCCCN=C(N)N)nn3)CC2)n1	PP1 inh 15 (no result: SKKanGAS inh)
Cn1nnnc1SCC1=C(C(=O)O)N2C(=O)[C@@H](NC(=O)[C@H](O)c3ccccc3)[C@H]2SC1	none
Cc1cccc(NC(=O)Cn2c(/C=C/c3ccccc3)nc3ccccc32)c1	Beta apoptosis 80.2
O=c1c2c3c(sc2n(CCN2CCOCC2)c(=O)n1Cc1ccco1)CCCCC3	none (no result: Beta apoptosis)
CCCC(=O)NC(NC(=S)Nc1ccc(N=Nc2ccccc2)cc1)C(Cl)(Cl)Cl (stereo not given)	Beta apoptosis 109, CSC inhib 119
O=C(Nc1ccc(OCC(F)(F)C(F)F)c(C(F)(F)F)c1)c1ccc(Cl)cc1	Beta apoptosis 79, CSC inhib inconclusive, SKKanGAS inh 92
Cc1ccc(C(=O)CSc2nc(-c3ccccc3)ccc2C#N)cc1	CSC inhib 84
COc1ccc(Cn2nc(-c3ccccc3)c(N3CCCCC3)cc2=O)cc1	none
C/C(=N\NC(=O)c1cc(-c2cccc(OC(C)C)c2)nc2ccccc12)c1cccnc1	none (no result: PP1 inh, PP5 primary)
O=C(CSc1nnc(Cn2nnc3ccccc32)o1)N(Cc1ccc(F)cc1)c1ccccc1	Beta apoptosis 108.7
CCc1ccc(C(=O)CSC2=C(C#N)C(c3ccco3)C(C(C)=O)=C(C)N2)cc1 (stereo not given)	Beta apoptosis 110, CSC inhib 80
O=C1c2ccccc2C2=Nc3ccccc3SC(c3ccc(Cl)cc3)C12 (stereo not given)	Beta apoptosis 95, CSC inhib 127, SKKanGAS inh 78
COCCNC(=O)C(=O)N/N=C(\C)CC(=O)Nc1cccnc1	none
O=C(Nc1cccc(-c2csc(Nc3ccc(Cl)cc3)n2)c1)c1cccc(C(F)(F)F)c1	none
C/C(CC(=O)N(C(C)C)C(C)C)=N\NC(=O)c1ccccc1Br	none
CC1CC(C)CN(S(=O)(=O)c2ccc(C(=O)Nc3nnc(-c4cccs4)o3)cc2)C1 (stereo not given)	SKKanGAS inh 81.9 (no result: Beta apoptosis)
CC(C)(C)C(=O)/C(=C/c1ccncc1)n1cncn1	none
Oc1cccc(-c2nc3c4c(ncn3n2)-c2ccccc2CC42CCCC2)c1	CSC inhib 111, SKKanGAS inh 106
Cc1cccc(NC(c2ccc(C)s2)c2ccc3ccc(C)nc3c2O)n1 (stereo not given)	SKKanGAS inh 77 (no result: Beta apoptosis, CSC inhib)
COc1ccc(-c2cn3cc(C(F)(F)F)cc(Cl)c3n2)cc1	CSC inhib 127
NC(=O)C1CCN(C(=O)c2cc3ccccc3cc2O)CC1	none
COc1ccc(C2CC(c3ccccc3)=NN2C(=O)CN2N=NC3C(=O)N(c4cccc(F)c4)C(=O)C32)cc1 (stereo not given)	PP1 inh 17
COc1ccc(OC)c(NC(=O)c2cc3n(n2)C(C(F)(F)F)CC(c2ccc4c(c2)OCO4)N3)c1 (stereo not given)	none (no result: CSC inhib)
Cc1cc(-c2c(C)[nH]n(-c3ccc(Cl)cc3)c2=O)n(-c2ccc(Cl)cc2)n1	SKKanGAS inh 101
CSC[C@H](NC(=O)Cc1c(C)c2cc3c(C)c(C)oc3cc2oc1=O)C(=O)N[C@@H](Cc1ccccc1)C(=O)O	none
Cn1nc(-c2ccc(C(=O)NCCO)cc2)c2ccccc2c1=O	none
C[C@H](NC(=O)c1ccccc1)C(=O)N1CCN(c2ccccc2)CC1	none
OCC1OC(Oc2c[nH]c3ccccc23)C(O)C(O)C1O (stereo not given)	none
CCN(CC)c1ccc(N=Cc2ccccc2[N+](=O)[O-])cc1	Beta apoptosis 100
CCOC(=O)c1[nH]cnc1N=Nc1c(O)ccc2ccccc12	Beta apoptosis 97.0
Cc1cccc(Cn2cnc3c(nnn3Cc3ccc(Cl)cc3)c2=O)c1	none
O=C(O)CSc1nc2sc3c(c2c(=O)n1-c1ccccc1)CCC3	none
Cc1ccc(OCCCCN2CCCC(C)C2)c([N+](=O)[O-])c1 (stereo not given)	none
CCN(CC(=O)NCc1ccc(F)cc1)C(=O)C(C)Oc1cccc(Cl)c1 (stereo not given)	none (no result: SKKanGAS inh)
O=C(/C=C/c1ccco1)NCC1OCCc2ccccc21 (stereo not given)	Beta apoptosis 107, CSC inhib 111
Cc1nc2ccc(CN(C)c3ccc(C(=O)N[C@@H](CCC(=O)O)C(=O)O)s3)cc2c(=O)[nH]1	CSC inhib 75

High-throughput results deposited in PubChem by several laboratories.
